For 17 molecules, Potency results are on record in PubChem BioAssay (NCATS).

Holding throughout (experiment): qHTS profiling for inhibitors of Plasmodium falciparum proliferation (AID 504749); also: nearly all actives have a fitted effect of over 60% in size
What all share (details): P. falciparum in erythrocytes, SYBR Green DNA, 72 h; series mostly up to 28.7 µM

The subject of one test is CP215. In short, it runs like this: (§1)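 In a 72 h erythrocytic culture (37 C, humidified, 5% CO2) at 2.5% hematocrit and 0.3% starting parasitemia, compounds were tested; SYBR Green I in detergent lysis buffer stained parasite DNA overnight.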
The subject of another test is CP217. The method, boiled down:
as §1

The subject of another test is CP247. In short, it runs like this:
as §1

The next test has as its system CP291. In short, it runs like this:
as §1

The subject of another test is CP315. In short, it runs like this:
as §1

The next test concerns CP252. The method, boiled down:
as §1

The next test relates to CP260. In short, it runs like this: as §1
For a further test, the system named is CP262. The method, boiled down:
as §1

The test system of the next test is CP268. The method, boiled down:
as §1

A further test has as its system CP297. In short, it runs like this:
as §1

The subject of another test is CP237. In short, it runs like this:
as §1

The subject of a further test is CP238. In short, it runs like this:
as §1

A further test deals with CP250. In short, it runs like this:
as §1

The next test has as its system CP256. The method, boiled down: as §1
Another test concerns CP265. The method, boiled down:
as §1

A further test deals with CP269. The method, boiled down: as §1
In the next test the test system is CP286. The method, boiled down: as §1
Another test relates to CP305. The method, boiled down:
as §1

A further test relates to CP325. In short, it runs like this:
as §1

A further test concerns CP266. The method, boiled down:
as §1

Structures are written as SMILES. Inconclusive results are not listed. Active and inactive are the calls of the source. Calls follow the shape of the dose curve; as a rule, active = well fitted inhibition curve with a large enough effect; inconclusive = small, poorly fitted or top-dose-only effect; inactive = flat fitted curve, though single readings scatter.
Potency is read from the fitted curve at half-maximal effect.

For the molecule `O=C(Nc1cccc(C(F)(F)F)c1)c1cc(Br)cc(Br)c1O`, the Potency in the test on CP215 was 12 µM (active); in the test on CP217, 8.91 µM (active); in the test on CP247, 8.91 µM (active); with CP291, 12 µM (active); in the test with CP315, 15.1 µM (active).

As for `COc1cc(-c2ccc(-[n+]3nc(-c4ccccc4)nn3-c3ccc([N+](=O)[O-])cc3)c(OC)c2)ccc1-[n+]1nc(-c2ccccc2)nn1-c1ccc([N+](=O)[O-])cc1`, the Potency in the test on CP247 was 11.2 µM (active); with CP252 it was 8.91 µM (active); with CP260, 12.6 µM (active); in the test with CP268, 16.9 µM (active); in the test on CP297, 16.9 µM (active). Moreover, the Potency result in the test with CP262 was “inactive”.

As for `O=S(=O)(O)O`, the Potency result with CP217, in the test with CP237, in the test on CP238, in the test with CP247, in the test with CP250 and in the test on CP252 was “inactive” throughout. For the same molecule, the Potency entry with CP256, in the test on CP260, in the test with CP262, in the test on CP265, in the test on CP268 and in the test on CP269 was “inactive” each time. Moreover, the Potency result in the test with CP286, in the test on CP291, with CP297, with CP305, in the test on CP315 and in the test with CP325 was “inactive” throughout.

`CCN(CC)CCOc1ccc(-c2nc3cc(Cl)ccc3s2)cc1`: the Potency entry with CP215, in the test with CP217, in the test on CP238, with CP250, with CP252 and with CP256 was “inactive” in each case. For the same molecule, the Potency entry in the test on CP262, with CP265, in the test with CP266, with CP269, in the test with CP291 and with CP297 was “inactive” in each case. For the same molecule, the Potency entry in the test on CP305, with CP315 and in the test on CP325 was “inactive” each time.

On to `NC1C2CN(c3nc4c(cc3F)c(=O)c(C(=O)O)cn4-c3ccc(F)cc3F)CC12` (configuration not stated), for which the Potency with CP269 was 6.75 µM (active).

For the molecule `COC(=O)C1=C(C#N)NC(C)=C(C(=O)OC(C)C)C1c1cccc([N+](=O)[O-])c1` (configuration not stated), the Potency in the test with CP217 is 11.2 µM (active); in the test with CP238, 10 µM (active); in the test with CP247 it was 8.91 µM (active); in the test on CP256, 7.94 µM (active); in the test on CP260, 11.2 µM (active); with CP265, 10 µM (active). The Potency in the test on CP269 is 13.5 µM (active); in the test with CP286, 10 µM (active); in the test on CP291, 16.9 µM (active); in the test with CP297, 13.5 µM (active); in the test on CP305, 13.5 µM (active).

Regarding `C=C1C(=CC=C2CCC[C@@]3(C)[C@@H]2CC[C@H]3[C@H](C)CCCC(C)C)C[C@@H](O)C[C@@H]1O`, the Potency result with CP215, in the test on CP262, in the test on CP266, with CP268, with CP269 and with CP291 was “inactive” in each case. Also, the Potency result in the test on CP297, in the test on CP305, with CP315 and with CP325 was “inactive” in each case. The Potency in the test on CP265 is 11.2 µM (active).

For `CCCCC(C)(O)C/C=C/[C@H]1[C@H](O)CC(=O)[C@@H]1CCCCCCC(=O)OC` (some centres not stated), the Potency entry in the test with CP217, in the test with CP237, in the test on CP238, in the test with CP247, in the test on CP250 and in the test with CP252 was “inactive” each time. Further, the Potency entry in the test on CP256, with CP260, with CP262, in the test with CP265, with CP266 and in the test on CP268 was “inactive” each time. The Potency result with CP269, with CP286, in the test on CP291, in the test with CP297, in the test on CP305 and in the test with CP315 was “inactive” in each case. The Potency result in the test on CP325 was “inactive”.

As for `O=S(=O)(O)c1ccc2c(N=Nc3ccc(S(=O)(=O)O)c4ccccc34)c(O)c(S(=O)(=O)O)cc2c1`, the Potency entry with CP217, in the test with CP237, in the test on CP238, in the test with CP247, in the test with CP250 and in the test with CP252 was “inactive” throughout. In addition, the Potency result in the test with CP256, in the test on CP260, with CP262, in the test on CP265, in the test with CP266 and in the test on CP268 was “inactive” each time. For the same molecule, the Potency entry in the test with CP269, with CP286, with CP291, with CP297, with CP305 and with CP315 was “inactive” in each case. Besides, in the test on CP325, the Potency result is “inactive”.

Turning to `Clc1cc(Cl)c(OCC#CI)cc1Cl`, the Potency in the test on CP247 was 7.08 µM (active); in the test with CP250, 11.2 µM (active); in the test with CP265 it was 10 µM (active); in the test on CP291 it was 8.49 µM (active). For the same molecule, in the test on CP315, the Potency entry is “inactive”.

In the case of `O=C(O)c1cc(O)c2c(c1)[O][Bi][O]2`, the Potency result in the test on CP217, with CP237, in the test with CP238, in the test on CP247, with CP250 and in the test with CP252 was “inactive” each time. Further, the Potency result with CP256, in the test on CP260, with CP262, in the test with CP265, with CP268 and in the test on CP269 was “inactive” throughout. Moreover, the Potency entry with CP286, in the test with CP291, in the test on CP297, with CP305, with CP315 and in the test on CP325 was “inactive” each time.

`O=C(Nc1ccc(Br)cc1)c1cc(Br)c(Br)s1`: the Potency result with CP250 and in the test on CP262 was “inactive” each time. Besides, the results for the Potency in the test with CP268 and in the test on CP305 were 12 µM (active) and 16.9 µM (active), respectively.

With `CCCCC(CC)COC(=O)CC(C(=O)OCC(CC)CCCC)S(=O)(=O)O` (configuration not stated), the Potency entry in the test with CP215, in the test on CP262, in the test with CP266, in the test on CP268, with CP269 and with CP291 was “inactive” each time. Further, the Potency result with CP297, with CP305, with CP315 and with CP325 was “inactive” throughout.

As to `COC(=O)[C@H]1[C@H]2CC3c4[nH]c5ccccc5c4CCN3C[C@@H]2CC[C@@H]1O` (some centres not stated), the Potency entry with CP217, in the test on CP237, with CP238, in the test on CP247, in the test with CP250 and in the test on CP252 was “inactive” throughout. In addition, the Potency entry in the test with CP256, in the test on CP260, in the test on CP265 and in the test on CP286 was “inactive” each time.

On to `CC(C)N=c1cc2n(-c3ccc(Cl)cc3)c3ccccc3nc-2cc1Nc1ccc(Cl)cc1`, for which the Potency result with CP215, with CP217, in the test with CP238, with CP247, with CP250 and in the test on CP252 was “inactive” in each case. For the same molecule, the Potency entry with CP256, in the test with CP262, in the test with CP265, in the test with CP268, with CP269 and in the test with CP291 was “inactive” in each case. Further, the Potency result in the test with CP297, in the test with CP305, with CP315 and with CP325 was “inactive” each time. For the same molecule, the Potency in the test on CP286 was 3.55 µM (active).

On to `CC(Cc1ccc(O)c(O)c1)C(C)Cc1ccc(O)c(O)c1` (configuration not stated), for which the Potency result in the test with CP217, in the test with CP238, in the test with CP247, with CP250, in the test on CP252 and in the test on CP256 was “inactive” throughout. For the same molecule, the Potency result in the test on CP260, with CP262, in the test with CP265, in the test on CP266, with CP291 and in the test on CP305 was “inactive” each time. For the same molecule, the Potency entry in the test on CP315 and in the test on CP325 was “inactive” in each case.

On to `CC(=O)Oc1cc(C)c(OC(C)=O)c2ccccc12`, for which the Potency was 7.94 µM (active) with CP250, 10 µM (active) in the test with CP256, 13.5 µM (active) in the test with CP262 and 15.1 µM (active) in the test with CP325.
